Calls of active or inactive are those of the source. Rule for the calls: active = hit-call score of the fitted dose curve at least 0.9, where 1 is the maximum; inactive = score below 0.9.
Experiments:
Conditions in all cases: mRNA level, 48 h; actives raise or lower the signal
CYP2E1 (gene 1571) = assay: LTEA_HepaRG_CYP2E1: Life Technologies and Expression Analysis (LTEA) Assay for CYP2E1 using HepaRG (AID 2283485)
Method in brief: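 Human liver line HepaRG, plated 48 h, then serum-free induction medium + chemical x 48 h; 8-pt CRC from 100 uM, half-log, 0.5% DMSO, n=2. Readout: CYP2E1 mRNA qRT-PCR vs ACTB/GAPDH/POLR2A; bidirectional fit vs DMSO.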

CYP4A11 (gene 1579) = assay: LTEA_HepaRG_CYP4A11: Life Technologies and Expression Analysis (LTEA) Assay for CYP4A11 using HepaRG (AID 2283486)
Method in brief: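 HepaRG, 48 h chem exposure, 8 conc (100 uM top, half-log), 0.5% DMSO vehicle; qRT-PCR readout, housekeeping-gene normalized; bidirectional curve fit vs DMSO baseline.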

[1] = read-out: Cytochrome P450 3A4 (Homo sapiens) (UniProt P08684); assay: LTEA_HepaRG_CYP3A4: Life Technologies and Expression Analysis (LTEA) Assay for CYP3A4 using HepaRG (AID 2283487)
Method in brief: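 In a human hepatic line (HepaRG), duplicate wells were treated 48 h with up to 100 uM chemical in half-log dilutions. Endpoint: CYP3A4 mRNA induction or loss relative to 0.5% DMSO vehicle, by qRT-PCR.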

[2] = read-out: DNA damage-inducible transcript 3 (DDIT3), DDIT3 (gene 1649); assay: LTEA_HepaRG_DDIT3: Life Technologies and Expression Analysis (LTEA) Assay for DNA damage-inducible transcript 3 (DDIT3) using HepaRG (AID 2283488)
Method in brief: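 HepaRG plated 48 h, switched to serum-free induction medium, dosed 48 h (100 uM top, half-log, 8 pts, 0.5% DMSO, n=2); RNA isolated; DDIT3 by qRT-PCR; bidirectional curve fit vs DMSO.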

[3] = read-out: Pro-epidermal growth factor (Homo sapiens) (UniProt P01133); assay: LTEA_HepaRG_EGF: Life Technologies and Expression Analysis (LTEA) Assay for Epidermal growth factor (EGF) using HepaRG (AID 2283489)
Method in brief: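 HepaRG, 48 h dosing, 100 uM top, half-log x8, 0.5% DMSO. Readout: TaqMan qRT-PCR (Fluidigm array), housekeeping-normalized. Gain or loss of signal fit vs DMSO.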

[4] = read-out: Early growth response protein 1 (EGR1) transcription factor, EGR1 (gene 1958); assay: LTEA_HepaRG_EGR1: Life Technologies and Expression Analysis (LTEA) Assay for Early growth response protein 1 (EGR1) transcription factor using HepaRG (AID 2283490)
Method in brief: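 Differentiated human HepaRG cells in serum-free induction medium were exposed in duplicate for 48 h to eight concentrations (top 100 uM, half-log steps) in 0.5% DMSO. EGR1 mRNA was quantified by qRT-PCR, normalized to ACTB, GAPDH and POLR2A, and fitted bidirectionally versus DMSO.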

[5] = read-out: Cytochrome P450 3A7 (Homo sapiens) (UniProt P24462); assay: LTEA_HepaRG_CYP3A7: Life Technologies and Expression Analysis (LTEA) Assay for CYP3A7 using HepaRG (AID 2283492)
Method in brief: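 Human HepaRG liver cells, 48 h post-plating, switched to serum-free induction medium and exposed in duplicate for 48 h. Dosing: 100 uM top, half-log dilutions, 8 points, 0.5% DMSO vehicle. Read-out: CYP3A7 mRNA, gain or loss fitted against DMSO baseline.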

CYP3A5 (gene 1577) = assay: LTEA_HepaRG_CYP3A5: Life Technologies and Expression Analysis (LTEA) Assay for CYP3A5 using HepaRG (AID 2283493)
Method in brief: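 HepaRG plated 48 h, switched to serum-free induction medium, chemicals added 48 h (max 100 uM, half-log, 0.5% DMSO). RNA isolated; CYP3A5 by TaqMan qRT-PCR. Gain/loss vs DMSO.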

[6] = read-out: Fatty Acid-Binding Protein 1 (FABP1), FABP1 (gene 2168); assay: LTEA_HepaRG_FABP1: Life Technologies and Expression Analysis (LTEA) Assay for Fatty Acid-Binding Protein 1 (FABP1) using HepaRG (AID 2283494)
Method in brief: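 Differentiated human HepaRG cells were exposed in duplicate for 48 h in serum-free induction medium to 8-point half-log concentration series topping at 100 uM in 0.5% DMSO. FABP1 mRNA measured by TaqMan qRT-PCR, normalized to ACTB/GAPDH/POLR2A; bidirectional fit versus DMSO.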

[7] = read-out: Cytochrome P450 4A22 (Homo sapiens) (UniProt Q5TCH4); assay: LTEA_HepaRG_CYP4A22: Life Technologies and Expression Analysis (LTEA) Assay for Cytochrome P450 4A22 (CYP4A22) using HepaRG (AID 2283495)
Method in brief: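 Readout is CYP4A22 transcript induction or loss, quantified by qRT-PCR and normalized to ACTB, GAPDH and POLR2A. Human HepaRG cells receive test chemicals for 48 h at eight half-log concentrations from 100 uM in 0.5% DMSO.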

[8] = read-out: Cytochrome P450 7A1 (Homo sapiens) (UniProt P22680); assay: LTEA_HepaRG_CYP7A1: Life Technologies and Expression Analysis (LTEA) Assay for Cytochrome P450 7A1 (CYP7A1) using HepaRG (AID 2283496)
Method in brief: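 HepaRG cells plated 48 h, then switched to serum-free induction medium and exposed in duplicate for 48 h to 8-point half-log series from 100 uM in 0.5% DMSO. CYP7A1 mRNA by qRT-PCR (TaqMan), normalized to ACTB/GAPDH/POLR2A; bidirectional fit versus DMSO.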

[9] = read-out: Glutathione S-Transferase (GSTA2), GSTA2 (gene 2939); assay: LTEA_HepaRG_GSTA2: Life Technologies and Expression Analysis (LTEA) Assay for Glutathione S-Transferase (GSTA2) using HepaRG (AID 2283497)
Method in brief: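 Human HepaRG cells, plated 48 h, then exposed in serum-free induction medium for 48 h to eight half-log concentrations up to 100 uM in 0.5% DMSO, duplicate. GSTA2 mRNA by qRT-PCR, normalized to ACTB/GAPDH/POLR2A; bidirectional fit versus DMSO.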

[10] = read-out: Glutamate-cysteine ligase catalytic (GCLC), GCLC (gene 2729); assay: LTEA_HepaRG_GCLC: Life Technologies and Expression Analysis (LTEA) Assay for Glutamate-cysteine ligase catalytic (GCLC) using HepaRG (AID 2283498)
Method in brief: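 Differentiated human HepaRG cells, plated 48 h then switched to serum-free induction medium, were exposed in duplicate for 48 h to 8 half-log concentrations topping at 100 uM in 0.5% DMSO. GCLC mRNA was quantified by qRT-PCR against ACTB, GAPDH and POLR2A.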

[11] = read-out: growth arrest and DNA damage 45 (GADD45G), GADD45G (gene 10912); assay: LTEA_HepaRG_GADD45G: Life Technologies and Expression Analysis (LTEA) Assay for growth arrest and DNA damage 45 (GADD45G) using HepaRG (AID 2283499)
Method in brief: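 Gain or loss of GADD45G mRNA, quantified by TaqMan qRT-PCR against three housekeeping genes, is fitted in both directions relative to 0.5% DMSO. Human HepaRG cultures receive test chemical for 48 h at up to 100 uM.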

[12] = read-out: Glutamate-cysteine ligase regulatory (GCLM), GCLM (gene 2730); assay: LTEA_HepaRG_GCLM: Life Technologies and Expression Analysis (LTEA) Assay for Glutamate-cysteine ligase regulatory (GCLM) using HepaRG (AID 2283500)
Method in brief: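 Cells were plated, cultured 48 h, switched to serum-free induction medium, then dosed in duplicate for 48 h at eight half-log concentrations up to 100 uM. RNA was then profiled by qRT-PCR; gain or loss versus DMSO was fitted.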

[13] = read-out: Glutathione S-transferase M3 (GSTM3), GSTM3 (gene 2947); assay: LTEA_HepaRG_GSTM3: Life Technologies and Expression Analysis (LTEA) Assay for Glutathione S-transferase M3 (GSTM3) using HepaRG (AID 2283501)
Method in brief: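 HepaRG, plated 48 h, then serum-free induction medium; test chemical 48 h, duplicate; 100 uM top, half-log x8, 0.5% DMSO. Read-out: GSTM3 mRNA (TaqMan qRT-PCR, Fluidigm array). Bidirectional fit vs DMSO.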

[14] = read-out: Heat shock 70 kDa protein 1 (HSPA1A), gene 3303; assay: LTEA_HepaRG_HSPA1A: Life Technologies and Expression Analysis (LTEA) Assay for Heat shock 70 kDa protein 1 (HSPA1A) using HepaRG (AID 2283502)
Method in brief: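 Readout is HSPA1A transcript level by microfluidic qRT-PCR, normalized to three housekeeping genes and analysed for gain or loss of signal relative to 0.5% DMSO. Human HepaRG cultures received test chemicals for 48 h at up to 100 uM.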

[15] = read-out: Hypoxia-inducible factor 1-alpha (Homo sapiens) (UniProt Q16665); assay: LTEA_HepaRG_HIF1A: Life Technologies and Expression Analysis (LTEA) Assay for Hypoxia-inducible factor 1 (HIF1A) Trancription factor using HepaRG (AID 2283503)
Method in brief: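 Differentiated HepaRG cells in serum-free induction medium exposed 48 h, in duplicate, to 8-point half-log series from 100 uM in 0.5% DMSO. HIF1A mRNA measured by TaqMan qRT-PCR, normalized to ACTB/GAPDH/POLR2A, fitted bidirectionally versus DMSO.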

[16] = read-out: 3-Hydroxy-3-Methylglutaryl-CoA Synthase 2 (HMGCS2), HMGCS2 (gene 3158); assay: LTEA_HepaRG_HMGCS2: Life Technologies and Expression Analysis (LTEA) Assay for 3-Hydroxy-3-Methylglutaryl-CoA Synthase 2 (HMGCS2) using HepaRG (AID 2283504)
Method in brief: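 HepaRG, plated 48 h then switched to serum-free induction media; cmpd 8-pt, max 100 uM, 1/2-log, 0.5% DMSO, n=2, 48 h. HMGCS2 mRNA by Fluidigm TaqMan qRT-PCR, ACTB/GAPDH/POLR2A norm; bidirectional fit vs DMSO.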

[17] = read-out: Ezrin (EZR), EZR (gene 7430); assay: LTEA_HepaRG_EZR: Life Technologies and Expression Analysis (LTEA) Assay for Ezrin (EZR) using HepaRG (AID 2283491)
Method in brief: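 Gain or loss of EZR mRNA is scored relative to 0.5% DMSO in human HepaRG cultures treated 48 h with test chemicals in duplicate, eight half-log concentrations from 100 uM.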

Measured: AC50

Chain of Hypoxia-inducible factor 1-alpha (Homo sapiens) (Q16665 whole entry, looked up): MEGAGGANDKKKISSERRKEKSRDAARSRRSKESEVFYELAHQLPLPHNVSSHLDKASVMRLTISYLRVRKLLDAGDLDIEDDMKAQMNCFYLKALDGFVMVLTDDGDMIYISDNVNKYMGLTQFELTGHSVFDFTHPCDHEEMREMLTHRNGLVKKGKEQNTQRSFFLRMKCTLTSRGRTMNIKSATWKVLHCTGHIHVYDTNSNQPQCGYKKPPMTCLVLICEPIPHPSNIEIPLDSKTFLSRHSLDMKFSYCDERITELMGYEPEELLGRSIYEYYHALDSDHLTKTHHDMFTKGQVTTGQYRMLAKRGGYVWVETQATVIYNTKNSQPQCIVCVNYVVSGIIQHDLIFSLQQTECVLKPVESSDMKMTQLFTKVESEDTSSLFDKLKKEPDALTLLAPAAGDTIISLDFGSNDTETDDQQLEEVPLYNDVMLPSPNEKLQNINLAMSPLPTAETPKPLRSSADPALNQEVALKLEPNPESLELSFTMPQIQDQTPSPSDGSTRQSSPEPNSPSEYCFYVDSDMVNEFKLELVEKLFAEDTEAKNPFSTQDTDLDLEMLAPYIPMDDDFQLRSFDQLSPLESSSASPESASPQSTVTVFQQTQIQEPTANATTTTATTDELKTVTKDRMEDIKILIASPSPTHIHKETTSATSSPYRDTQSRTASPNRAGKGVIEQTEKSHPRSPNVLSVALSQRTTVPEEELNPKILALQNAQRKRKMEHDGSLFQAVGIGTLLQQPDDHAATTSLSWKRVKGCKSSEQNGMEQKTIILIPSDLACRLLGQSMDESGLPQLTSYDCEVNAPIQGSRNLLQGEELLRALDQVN
Chain of Cytochrome P450 3A7 (Homo sapiens) (P24462 whole entry, looked up): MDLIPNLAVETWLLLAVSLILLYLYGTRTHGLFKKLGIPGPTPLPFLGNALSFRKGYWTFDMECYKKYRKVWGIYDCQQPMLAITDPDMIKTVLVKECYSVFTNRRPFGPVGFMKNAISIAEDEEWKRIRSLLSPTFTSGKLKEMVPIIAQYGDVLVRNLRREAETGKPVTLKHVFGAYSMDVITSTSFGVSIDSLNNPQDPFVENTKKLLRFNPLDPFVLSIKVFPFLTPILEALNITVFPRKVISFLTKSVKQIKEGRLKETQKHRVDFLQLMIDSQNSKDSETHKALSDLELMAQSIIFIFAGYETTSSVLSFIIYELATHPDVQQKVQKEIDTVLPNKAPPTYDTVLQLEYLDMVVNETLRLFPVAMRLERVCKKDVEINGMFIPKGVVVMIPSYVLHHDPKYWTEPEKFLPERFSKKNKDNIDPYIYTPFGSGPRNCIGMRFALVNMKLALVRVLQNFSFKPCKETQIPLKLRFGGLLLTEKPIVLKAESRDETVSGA
Chain of Cytochrome P450 3A4 (Homo sapiens) (P08684 whole entry, looked up): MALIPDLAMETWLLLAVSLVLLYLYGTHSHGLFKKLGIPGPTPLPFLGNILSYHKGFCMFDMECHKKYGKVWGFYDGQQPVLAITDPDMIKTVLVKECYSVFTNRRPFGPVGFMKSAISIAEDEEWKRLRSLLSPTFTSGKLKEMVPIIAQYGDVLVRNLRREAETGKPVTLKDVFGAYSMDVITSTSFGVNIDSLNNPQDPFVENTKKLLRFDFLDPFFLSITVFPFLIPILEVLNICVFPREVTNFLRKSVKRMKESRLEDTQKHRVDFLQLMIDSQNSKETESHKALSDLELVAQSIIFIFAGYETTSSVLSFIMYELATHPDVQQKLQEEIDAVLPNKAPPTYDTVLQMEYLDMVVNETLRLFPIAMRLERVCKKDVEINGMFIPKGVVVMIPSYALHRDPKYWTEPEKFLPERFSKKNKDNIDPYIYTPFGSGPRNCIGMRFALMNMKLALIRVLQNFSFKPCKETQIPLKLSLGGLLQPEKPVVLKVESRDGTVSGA

CCCCCCc1ccc(O)cc1O
inactive: CYP2E1 (gene 1571) | CYP4A11 (gene 1579) | [1] | [2] | [3] | [4] | [5] | CYP3A5 (gene 1577) | [6] | [7] | [8] | [9] | [10] | [11] | [12] | [13] | [14] | [15] | [16]

CCOCCOCCOCCO
inactive: CYP2E1 (gene 1571) | CYP4A11 (gene 1579) | [1] | [2] | [3] | [4] | [17] | [5] | CYP3A5 (gene 1577) | [6] | [7] | [8] | [9] | [10] | [11] | [12] | [13] | [14] | [15] | [16]

O=C(O)CCN(C1(C(=O)NO)CCCC1)S(=O)(=O)c1ccc(Oc2ccc(F)cc2)cc1
inactive: CYP2E1 (gene 1571) | CYP4A11 (gene 1579) | [2] | [3] | [4] | [5] | CYP3A5 (gene 1577) | [6] | [7] | [8] | [9] | [10] | [11] | [12] | [13] | [14] | [15] | [16]
active: [1] 22.8 µM

Cn1c(=O)cc(Oc2ccc(F)cc2F)c2cnc(NCC(C)(C)O)nc21
inactive: [2] | [3] | [4] | [6] | [7] | [8] | [9] | [10] | [12] | [13] | [14] | [15] | [16]
active: CYP2E1 (gene 1571) 50 µM | CYP4A11 (gene 1579) 50 µM | [1] 50 µM | [5] 28.9 µM | CYP3A5 (gene 1577) 50 µM | [11] 9.17 µM

CC(O)CN(CCN(CC(C)O)CC(C)O)CC(C)O (stereo not given)
active: CYP4A11 (gene 1579) 12.8 µM | [4] 12.6 µM | CYP3A5 (gene 1577) 12.4 µM | [9] 12.5 µM
inactive: CYP2E1 (gene 1571) | [1] | [2] | [3] | [17] | [5] | [6] | [7] | [8] | [10] | [11] | [12] | [13] | [14] | [16]

COCCOc1cc2cc(C(=O)NC3CCN(C(C)C)CC3)n(CC(=O)Nc3ccc(Cl)cn3)c2cn1
active: CYP2E1 (gene 1571) 52.6 µM | CYP4A11 (gene 1579) 69.7 µM | [1] 45 µM | [5] 72 µM | CYP3A5 (gene 1577) 15.9 µM | [6] 34.9 µM | [7] 76.7 µM | [8] 41.2 µM | [9] 45 µM | [11] 45 µM | [13] 45 µM | [15] 72.9 µM | [16] 47.2 µM
inactive: [2] | [3] | [4] | [17] | [10] | [12]
